Screen size: about 300,000 compounds; about 37,000 (12%) were called active. This is one part of a sample in which actives are shown more often than they occur. Unmarked numbers belong to inactive results. Cut-off read from the data, not from the text of the source: active = max response mostly above about 13% (no sharp cut-off); inactive = mostly below about 14%.
Experiment: Cycloheximide Counterscreen for Small Molecule Inhibitors of Shiga Toxin; note: read at 38.3 µM for the half of the compounds with a filed dose; 0% is about no effect
Settings: cell reporter, cycloheximide protein synthesis inhibition counterscreen; hits give high values

Row | Compound | max response
1 | Cc1ccnc(N2CCN(C(=O)CSc3nc4ccccc4nc3N3CCCCC3)CC2)c1 | -5.65%
2 | CC(=O)N(CCCN(C)C)c1nc2ccc(C)cc2s1 | 7.76%
3 | COCCN1CCN(C(=O)c2cc(COc3ccc(F)cc3Cl)on2)CC1 | 20.2% (active)
4 | O=C(Cc1c(F)cccc1Cl)Nc1ccc(-n2cnnn2)cc1 | 8.09%
5 | O=C(Nc1ccc(C(=O)O)cc1)/C(=C\c1ccccc1)NC(=O)c1ccc(Br)cc1 | -2.74%
6 | CCN(CC)S(=O)(=O)c1ccc(N2CCN(C)CC2)c(NC(=O)Nc2ccccc2F)c1 | -3.4%
7 | O=C(CSc1ccccc1)Nc1cc(Cl)ccc1Oc1ccccc1 | -2.3%
8 | COC(=O)CN1C(=S)N(c2ccccc2)C(=O)C1CC(=O)Nc1ccc(Cl)cc1 (stereo not given) | -2.88%
9 | COc1ccc(CNS(=O)(=O)c2ccc(NC(=O)N3CCCCC3)cc2)cc1 | 2.3%
10 | COCCn1c(N)c(NCc2ccccc2)c(=O)[nH]c1=O | -1.16%
11 | COC(=O)Cc1csc(/N=C/c2c(O)n(-c3cccc(C(F)(F)F)c3)c(=O)c3ccccc23)n1 | -0.585%
12 | COc1ccc2c(C)cc3nnnn3c2c1 | -1.91%
13 | CCn1c(Cc2cccs2)nnc1SCC(=O)c1ccc(C)cc1 | 35.4% (active)
14 | c1ccc(CN=C2Nc3ccccc3CS2)nc1 | 36.1% (active)
15 | Cc1ccc(C(=O)COC(=O)CCN2C(=O)C3C4CCC(C4)C3C2=O)cc1C (stereo not given) | 11.1%
16 | C=CCN(CC=C)C(=O)Nc1ccc(OCC)cc1 | 12.5%
17 | Cc1cccc(-n2c(=O)c3c(C)c(C)sc3n(CC(N)=O)c2=O)c1 | -0.167%
18 | CCC(=O)N1c2ccc(S(=O)(=O)NCc3ccco3)cc2CC1C (stereo not given) | 19.8%
19 | O=C(NCc1cccnc1)C12CC3CC(CC(C3)C1)C2 | -4.42%
20 | CC(C)(C)c1ccc(NC(=O)COC(=O)CCc2nc3ccccc3c(=O)[nH]2)cc1 | 14.2% (active)
21 | CCCNC(=O)OC[C@H]1O[C@H](CCO/N=C/[C@@H](NS(=O)(=O)c2ccc(C)cc2)[C@H](C)/C=C/CC(=O)OC)C=C[C@@H]1Oc1ccc(OC)cc1 | -2.36%
22 | COc1ccc(CNC(=O)c2nnn(CC(=O)Nc3cc(C)cc(C)c3)c2N)cc1 | -2.25%
23 | CCCSc1nc(NCc2ccco2)c2c3c(sc2n1)COC(C)(CC)C3 (stereo not given) | 24.2%
24 | Cc1cccc(C(=O)NCCCN(C)CCCNC(=O)c2cccc(C)c2)c1 | -0.372%
25 | CC(C)Nc1ccc(-n2nc3ccccc3[n+]2[O-])cc1 | 25.2% (active)
